For 40 molecules, Potency results are on record in PubChem BioAssay (NCATS).

The source made the active and inactive calls. Calls follow the shape of the full dose curve.

The assay can be described thus: Cell Proliferation Assay Versus the ED40515 IL2 Independent ATL cell lines (AID 1053194). The following applies: ED40515 IL2-independent ATL cells. The text has this: Adult T-cell leukemia (ATL) develops in individuals infected with human T-cell lymphotropic virus-1 (HTLV-1). Clinically, ATL is subclassified into four subtypes: smoldering, chronic, lymphomatous, and acute. Two autocrine loops (IL-2/IL-2Ralpha and IL-15/IL-15Ralpha) and one paracrine stimulation loop that involves IL-9 expression by ATL cells and IL-9Ralpha expression on monocytes are required to maintain viability and proliferation in the smoldering and chronic forms of the disease. These assays examined the differential response profiles for the MIPE library of approved and investigational drugs versus an IL2 dependent and independent matched ATL cell line, with the current submission examining the differential response profiles for drugs on an IL2 independent matched ATL cell line
Plate log growing ED40515 -IL2 cells: 1000cells/ well in 5uL phenol red free RPMI +5% FBS +1x p/s, Glutamine using 1536 well white griener tissue culture plates and multidrop cassette acoustic dispensing Columns 1 and 3 DMSO Columns 2 and 4, 9.2 uM Bortezomib Incubate 48 hours for celltiter glo 37C with 5%CO2 and 95% humidity with low evaporation lids Dispense 3 uL per well of cell titer glo with multidrop Incubate for 15 minutes at RT Read on VL/2 using Luminesence Wheel (Filter A)
For `C[C@]12CC[C@H](O)CC1=CC[C@@H]1[C@H]2CC[C@]2(C)C(c3cccnc3)=CC[C@H]12`, the Potency was 26.4 µM (active).

`CC(C)(C)OC(=O)CN(Cc1ccc(Cl)cc1)Cc1ccc([N+](=O)[O-])s1`: the Potency was 29.6 µM (active).

For `Cc1cccc(-c2nn(C(=S)Nc3ccccc3)cc2-c2ccnc3ccccc23)n1`, the Potency was 26.4 µM (active).

As for `CCn1c(-c2nonc2N)nc2c(C#CC(C)(C)O)ncc(OC[C@H]3CCCNC3)c21`, the Potency is 33.2 µM (active).

Turning to `COc1ccccc1-c1cccc(-c2c(O)c3cc(C#N)c(Cl)cc3[nH]c2=O)c1`, the Potency is 16.6 µM (active).

Turning to `CCc1cc(Nc2nccc(-c3c(-c4ccc(OC)c(C(=O)Nc5c(F)cccc5F)c4)nc4ccccn34)n2)c(OC)cc1N1CCC(N2CCN(S(C)(=O)=O)CC2)CC1`, the Potency was 4.69 µM (active).

Turning to `CCN(CC)CCCC(C)Nc1nc(C)cc(Nc2ccc3nc(C)cc(N)c3c2)n1` (stereo not given), the Potency was 26.4 µM (active).

As to `CC1(C)CNc2cc(NC(=O)c3cccnc3NCc3ccncc3)ccc21`, the Potency was 33.2 µM (active).

With `CC1(C)SCCN(S(=O)(=O)c2ccc(OCC#CCO)cc2)[C@@H]1C(=O)NO`, the Potency was 37.2 µM (active).

Turning to `CC(=O)NC(C)c1ccc(Oc2ccc(OC(C)C)cc2)cc1` (stereo not given), the Potency was 10.5 µM (active).

As for `CC(C)OC(=O)C1=CN(C(=O)c2ccc(F)c(F)c2)CC(C)(C)c2c1[nH]c1ccccc21`, the Potency was 11.8 µM (active).

For `CNC(=O)c1ccc(N2C(=S)N(c3ccc(C#N)c(C(F)(F)F)c3)C(=O)C2(C)C)cc1F`, the Potency was 23.5 µM (active).

As for `CCOc1cc(C=C2C(=O)N(c3ccccc3)N=C2C)cc(Cl)c1OCC(=O)OC`, the Potency is 29.6 µM (active).

For the molecule `O=C(c1cc(Cc2n[nH]c(=O)c3ccccc23)ccc1F)N1CCN(C(=O)C2CC2)CC1`, the Potency was 16.6 µM (active).

Regarding `OCCC#Cc1nc(-c2ccc(F)cc2)c(-c2ccncc2)n1CCCc1ccccc1`, the Potency was 23.5 µM (active).

For the molecule `COc1nc(-c2ccc3c(c2)OCO3)n(-c2ccc(NC(=O)CSc3ccccc3)cc2)n1`, the Potency is 23.5 µM (active).

With `Cn1c(=O)c(F)c(Nc2ccc(I)cc2F)c2c(=O)n(C[C@@H](O)CO)cnc21`, the Potency was 26.4 µM (active).

Regarding `CCCn1c(=O)c2[nH]c(C34CC5CC3C[C@@H](C5)C4)nc2n(CCC)c1=O`, the Potency is 18.7 µM (active).

For the molecule `CNC(=O)c1ccc(C)c(-n2c(C)cc(OCc3ccc(F)cc3F)c(Br)c2=O)c1`, the Potency was 26.4 µM (active).

With `Cc1cc(Nc2nc(N[C@@H](C)c3ncc(F)cn3)ncc2Cl)n[nH]1`, the Potency was 14.8 µM (active).

For the molecule `C/C(=C\C(=O)Nc1ccccc1C(=O)O)c1ccc2ccccc2c1`, the Potency is 8.33 µM (active).

`O=C(Nc1nc2ccccc2n1CCN1CCOCC1)c1cccc([N+](=O)[O-])c1`: the Potency was 18.7 µM (active).

Turning to `S=C(NCc1ccc2c(c1)OCO2)N1CCN(c2ncnc3c2oc2ccccc23)CC1`, the Potency is 3.32 µM (active).

On to `CO[C@@H]1[C@H](N(C)C(=O)c2ccccc2)C[C@H]2O[C@]1(C)n1c3ccccc3c3c4c(c5c6ccccc6n2c5c31)C(=O)NC4`, for which the Potency is 0.743 µM (active).

In the case of `CC(C)c1onc(-c2c(Cl)cccc2Cl)c1COc1ccc(/C=C/c2cccc(C(=O)O)c2)c(Cl)c1`, the Potency was 33.2 µM (active).

In the case of `O=c1ncn2nc(Sc3ccc(F)cc3F)ccc2c1-c1c(Cl)cccc1Cl`, the Potency was 26.4 µM (active).

Consider `COc1cc(Oc2ccnc3cc(OC)c(OC)cc23)ccc1NC(=O)NC(C)c1nccs1` (stereo not given), for which the Potency is 9.35 µM (active).

For the molecule `Clc1ccc(Nc2nnc(Cc3ccncc3)c3ccccc23)cc1`, the Potency was 33.2 µM (active).

With `COc1ccccc1[C@H](c1cccc2ccccc12)[C@@](C)(C#N)C(=O)N1CCC(c2cccc(C(F)(F)F)c2)CC1`, the Potency is 7.43 µM (active).

On to `CC(C)(Sc1ccc(CCN(CCCCC2CCCCC2)C(=O)NC2CCCCC2)cc1)C(=O)O`, for which the Potency is 33.2 µM (active).

Regarding `CNC(=O)c1ccccc1Sc1ccc2c(/C=C/c3ccccn3)n[nH]c2c1`, the Potency was 16.6 µM (active).

For the molecule `CCc1ccc(CCOc2ccc(CC3SC(=O)NC3=O)cc2)nc1` (stereo not given), the Potency was 23.5 µM (active).

As to `CCOc1cc(C(=O)Nc2ccc(Cl)c(-c3nc4ccccc4[nH]3)c2)cc(OCC)c1OCC`, the Potency is 18.7 µM (active).

Regarding `CCCCCCCc1ccc(CCc2cccc(O)c2C(=O)O)cc1`, the Potency is 16.6 µM (active).

Regarding `CCCS(=O)(=O)Nc1ccc(F)c(C(=O)c2c[nH]c3ncc(Cl)cc23)c1F`, the Potency was 13.2 µM (active).

`CCC(C)n1ncn(-c2ccc(N3CCN(c4ccc(OC[C@H]5CO[C@](Cn6cncn6)(c6ccc(Cl)cc6Cl)O5)cc4)CC3)cc2)c1=O` (stereo not given in full): the Potency is 10.5 µM (active).

Regarding `CN(C)C(=O)c1ccc(S(=O)(=O)c2ccc(NC(=O)[C@@](C)(O)C(F)(F)F)c(Cl)c2)cc1`, the Potency was 9.35 µM (active).

On to `Cc1ccc(NC(=O)c2cccc(C(C)(C)C#N)c2)cc1Nc1ccc2ncn(C)c(=O)c2c1`, for which the Potency is 26.4 µM (active).

In the case of `CC(C)C[C@H](NC(=O)[C@@H](O)[C@H](N)Cc1ccccc1)C(=O)O`, the Potency is 6.62 µM (active).

`C[C@@H]1CN(Cc2ccc(F)cc2)[C@@H](C)CN1C(=O)c1cc2c(C(=O)C(=O)N(C)C)cn(C)c2cc1Cl`: the Potency is 37.2 µM (active).
